Data: PubChem BioAssay (NCI)
About 83,000 compounds went through this panel and 20% of them were active in at least one assay; those are over-represented in the sample as a whole.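 Single-dose data. Exposure time 48 hours. Values below 10 considered active.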 A number with no mark means an inactive call. Active and inactive are the calls of the source.

What was measured:
Assay in all cases: NCI-60 one-dose screen, 48 h (100 = growth as untreated, 0 = no growth, -100 = all killed)
[1] = tested on: NCI-H226 lung; conditions: 10 µM unless noted
[2] = tested on: NCI-H322M lung; conditions: 10 µM unless noted
[3] = tested on: HOP-62 NSCLC; conditions: 10 µM unless noted
[4] = tested on: NCI-H460 lung; conditions: 10 µM unless noted
[5] = tested on: HOP-92 NSCLC; conditions: 10 µM
[6] = tested on: NCI-H522 lung; conditions: 10 µM unless noted
[7] = tested on: A549/ATCC NSCLC; conditions: 10 µM unless noted
[8] = tested on: 786-0 renal; conditions: 10 µM unless noted
[9] = tested on: COLO 205 colon; conditions: 10 µM unless noted
[10] = tested on: DU-145 prostate; conditions: 10 µM unless noted
[11] = tested on: K-562 leukemia; conditions: 10 µM unless noted
[12] = tested on: MALME-3M melanoma; conditions: 10 µM unless noted
[13] = tested on: MDA-MB-231 breast; conditions: 10 µM unless noted
[14] = tested on: SF-268 CNS; conditions: 10 µM unless noted
[15] = tested on: SF-295 CNS; conditions: 10 µM unless noted
[16] = tested on: SF-539 CNS; conditions: 10 µM unless noted
[17] = tested on: UACC-257 melanoma; conditions: 10 µM unless noted
[18] = tested on: NCI-H23 lung; conditions: 10 µM unless noted
[19] = tested on: RXF 393 renal; conditions: 10 µM unless noted
[20] = tested on: M14 melanoma; conditions: 10 µM unless noted

Compound | growth [1] | growth [2] | growth [3] [%] | growth [4] | growth [5] | growth [6] | growth [7] [%] | growth [8] | growth [9] | growth [10] | growth [11] | growth [12] | growth [13] | growth [14] [%] | growth [15] | growth [16] | growth [17] | growth [18] | growth [19] | growth [20]
O=C1[C@@H]2Cc3c([nH]c4ccccc34)[C@H](c3c(Cl)cccc3Cl)N2C(=O)CN1C1CCN(CC2CCCCC2)CC1 | 85.9% | 83.5% | 104 | 12.7% | 64.8% | 24.1% | 64.4 | 46.6% | 96.2% | 34.4% | 1.73% (active) | 80.6% | 50% | 75.2 | 105% | 68.8% | 91.4% | – | – | –
Oc1[nH]c2ccccc2c1Nn1c(N=N/C=c2/ccc3c(c2)C=NN=3)n[nH]c1=S | 93.9% | 107% | 75.6 | 110% | – | – | 99.9 | 96.7% | 30.9% | 99.1% | 101% | 109% | 75.6% | 96.9 | 106% | 94% | 110% | 89.6% | 85.4% | 106%
CCCC(=O)NC(c1cccnc1)c1cc(C(C)(C)C)c2cccnc2c1O (stereo not given) | 12.7% | 33.6% | 25.9 | 3.55% (active) | 50.5% | 7.22% (active) | 18.2 | 2.54% (active) | 20.3% | 31.8% | 12.5% | 25% | 34.6% | 24.2 | 17% | 13.4% | 4.98% (active) | – | 53.6% | 3.19% (active)
CC(=O)O[C@@H]1C(=O)N(c2cnccn2)[C@H]1c1ccccc1[N+](=O)[O-] | 39.3% | 36.6% | 41.5 | -5.1% (active) | 9.48% (active) | -45.7% (active) | 14.4 | 14.7% | 20.9% | 2.33% (active) | 9.97% (active) | 51.8% | 22.4% | 19.4 | 23.9% | -32.5% (active) | 44.7% | – | 62.9% | -2.82% (active)
CC(=O)c1ccc(Nc2nc(SCC(C)C)nc(-c3ccc(F)cc3)c2C#N)cc1 | 114% | 116% | 116 | 109% | 118% | 103% | 109 | 105% | 115% | 113% | 106% | 114% | 106% | 114 | 118% | 105% | 106% | – | 118% | 115%
COC[C@]12CCC(C)(C)C[C@H]1C1=CC[C@@H]3[C@@]4(C)CCCNC(C)(C)[C@@H]4CC[C@@]3(C)[C@]1(C)CC2 | -61.5% (active) | -50.5% (active) | 46.6 | -69% (active) | – | – | 10.1 | -83.1% (active) | -59.6% (active) | -39.8% (active) | -43.7% (active) | -68.5% (active) | -53.3% (active) | 33.7 | -89% (active) | -63.7% (active) | -18.5% (active) | -83.9% (active) | -93% (active) | -67.3% (active)
CCCCCCCn1cc2c(N[C@H](C)c3ccccc3)ncnc2n1 | 100% | 101% | 95.7 | 104% | 94% | 99.6% | 106 | 105% | 115% | 98.1% | 106% | 94.2% | 98.4% | 102 | 94.5% | 98.8% | 110% | – | 97.1% | 99.8%
COc1cccc(N2CCN(c3ncnc4c3[nH]c3ccc(F)cc34)C[C@H]2C)c1 | 33.5% | 89.6% | 56.6 | 66.3% | 53.3% | 33.1% | 61 | 71.4% | 61.4% | 81.5% | 26.6% | 48.2% | 64.3% | 84.5 | 31.8% | 69.6% | 15.4% | – | 88% | 41.7%
COC(=O)c1ccc(NC2=C/C(=N/S(=O)(=O)c3ccc(C(=O)O)cc3)c3ccccc3C2=O)cc1 | 32.7% | 107% | 88.2 | 96.3% | 23.3% | 81.7% | 98.7 | 9.38% (active) | 115% | 7.85% (active) | 0.527% (active) | -89.3% (active) | -21.6% (active) | 37.7 | 91.5% | -83.1% (active) | -6.94% (active) | – | -14.6% (active) | 67.4%
C=CC(=O)N1CCC=C(c2cc3c(N[C@H](C)c4ccccc4)ncnc3[nH]2)C1 | 58.5% | 31% | 58.5 | 98% | – | – | 52.1 | 43.6% | 96% | 42.9% | 37% | 101% | 44.4% | 60.1 | 72% | 74.6% | 87.4% | 83.3% | -17% (active) | 85.9%
C[C@H]1c2[nH]c3ccccc3c2C[C@H]2C(=O)N(CCCCCCC(=O)NO)CC(=O)N21 | 94.6% | 84.9% | 88.7 | 82.7% | 67.6% | 65.6% | 98 | 92% | 90.3% | 95.2% | 57.3% | 41.4% | 78.5% | 90.1 | 93.6% | 73.2% | 63% | – | 93% | 91.4%
C=CCOc1cccc(/C=C2\SC(=S)N(C3CC(=O)N(c4ccc(Br)cc4)C3=O)C2=O)c1 (stereo not given) | 101% | 102% | 100 | 104% | 107% | 101% | 105 | 104% | 126% | 109% | 88.1% | 100% | 96.3% | 103 | 97.8% | 101% | 108% | – | 132% | 106%
CS(=O)(=O)c1ccc(-n2cc(/C=N/O)c(-c3ccccc3)n2)cc1 | 77.1% | 81.7% | 89.5 | 93.9% | 87.9% | 70.3% | 77.2 | 79.1% | 101% | 83.9% | 64.5% | 97.2% | 72.4% | 70.9 | 87.3% | 71.1% | 90.1% | – | 78.6% | 98.1%
Nc1cc(-c2c[nH]c3ccc(Br)cc23)nc2cc(-c3c[nH]c4ccc(Br)cc34)nn12 | 55.3% | 39.8% | 40 | -24.8% (active) | -12.1% (active) | -64% (active) | 17.7 | -50.3% (active) | -50.5% (active) | 24.2% | 1.82% (active) | 45.6% | 7.95% (active) | 27.8 | 6.52% (active) | -4.74% (active) | 65% | – | 28.4% | -52.1% (active)
Cn1cc(-c2cc(N)n3nc(-c4cn(C)c5ccccc45)cc3n2)c2ccccc21 | 113% | 98.5% | 108 | 93.3% | 88.8% | 109% | 75.8 | 63.7% | 123% | 88.1% | 7.81% (active) | 84% | 76.4% | 100 | 95.9% | 84.1% | 107% | – | 95.6% | 32.1%
